This passage reports Potency results from PubChem BioAssay (NCATS).

Assay in all cases: qHTS profiling for inhibitors of Plasmodium falciparum proliferation (AID 504749); also: nearly all actives have a fitted effect of over 60% in size
Common to all, as to details: P. falciparum in erythrocytes, SYBR Green DNA, 72 h; series mostly up to 28.7 µM
For orientation: Quantitative high-throughput screening tests each substance at several concentrations.

In one assay the test system is N140. The method, boiled down: (§1)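 SYBR Green fluorescence of parasite DNA, read after lysis and overnight dark incubation, measured growth over 72 h in erythrocyte culture at 0.3% parasitemia and 2.5% hematocrit. Data normalised to DMSO and 0.29 uM artemisinin, with plate-drift correction.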
In a further assay the test system is P93_24. The procedure, abridged:
as §1

The next assay relates to P94_40. The method, boiled down:
as §1

In a further assay the test system is PAD. The procedure, abridged:
as §1

The next assay deals with PC15. The method, boiled down:
as §1

The next assay deals with PC26. The method, boiled down: as §1
The test system of a further assay is PC49. The procedure, abridged:
as §1

For another assay, the system named is SC27B. The method, boiled down: as §1
In the next assay the test system is TAB109. The procedure, abridged: as §1
The subject of another assay is TAB113. The method, boiled down: as §1

SMILES strings stand for the structures. Records with an inconclusive call do not appear. Activity calls are given as the source filed them. Calls follow the shape of the dose curve; as a rule, active = well fitted inhibition curve with a large enough effect; inconclusive = small, poorly fitted or top-dose-only effect; inactive = flat fitted curve, though single readings scatter.
Potency is read from the fitted curve at half-maximal effect.

On to `COc1ccc([C@@H]2CNC(=O)C2)cc1OC1CCCC1`, for which the Potency result in the assay on N140, in the assay on P93_24, in the assay on P94_40, in the assay on PAD, with PC15 and in the assay with PC26 was “inactive” throughout. Further, the Potency result in the assay with PC49, in the assay with SC27B, in the assay on TAB109 and in the assay with TAB113 was “inactive” throughout.

On to `COc1ccc2c(c1OC)C(=O)OC2[C@H]1c2c(cc3c(c2OC)OCO3)CCN1C` (stereo partly drawn), for which the Potency result with N140, with P93_24, in the assay with P94_40, in the assay on PAD, in the assay on PC15 and in the assay on PC26 was “inactive” throughout. Moreover, the Potency entry in the assay on PC49, in the assay with SC27B, in the assay on TAB109 and in the assay with TAB113 was “inactive” throughout.

Take `Nc1nc2c(c(=O)[nH]1)N(C=O)[C@H](CNc1ccc(C(=O)N[C@@H](CCC(=O)O)C(=O)O)cc1)CN2`: the Potency entry with N140, in the assay with P93_24, in the assay on P94_40, in the assay on PAD, with PC15 and with PC26 was “inactive” each time. Besides, the Potency result with PC49, in the assay on SC27B, in the assay on TAB109 and in the assay on TAB113 was “inactive” each time.

As for `CCCCCCCCCCCC(CC1OC(=O)C1CCCCCC)OC(=O)C(CC(C)C)NC=O` (stereo not drawn), the Potency with N140 is 631 nM (active); in the assay on P93_24 it was 891 nM (active); in the assay with P94_40 it was 355 nM (active); with PC15, 1120 nM (active); with PC49 it was 891 nM (active); in the assay with SC27B, 447 nM (active). Also, the Potency in the assay with TAB109 is 794 nM (active); in the assay on TAB113, 282 nM (active).

Regarding `COc1cccc2c1C(=O)c1c(O)c3c(c(O)c1C2=O)C[C@@](O)(C(=O)CO)C[C@@H]3O[C@H]1C[C@H](N)[C@H](OC2CCCCO2)[C@H](C)O1` (stereo partly drawn), the Potency was 1580 nM (active) in the assay on N140; 2240 nM (active) in the assay with P93_24; 2510 nM (active) with P94_40; 2240 nM (active) in the assay on PAD; 10000 nM (active) in the assay on PC15; 7570 nM (active) in the assay with PC26. The Potency was 4470 nM (active) in the assay with PC49, 2820 nM (active) with SC27B, 2510 nM (active) with TAB109 and 3550 nM (active) in the assay on TAB113.

Take `CCC(C(=O)O)C1CCC(C)C(C(C)C(O)C(C)C(=O)C(CC)C2OC3(C=CC(O)[C@@]4(CC[C@](C)(C5CC[C@@](O)(CC)C(C)O5)O4)O3)C(C)CC2C)O1` (stereo partly drawn): the Potency in the assay on N140 is 891 nM (active); in the assay with P93_24 it was 891 nM (active); with P94_40, 501 nM (active); with PAD, 1410 nM (active); in the assay on PC15 it was 2000 nM (active); in the assay on PC26, 478 nM (active). Moreover, the Potency with PC49 is 2510 nM (active); in the assay with SC27B, 794 nM (active); in the assay on TAB109, 1000 nM (active); in the assay on TAB113, 891 nM (active).

Take `OCC(O)C(O)C(O)CO` (stereo not drawn): the Potency result with N140, in the assay on P93_24, with P94_40, with PAD, with PC15 and in the assay with PC26 was “inactive” each time. In addition, the Potency result with PC49, in the assay with SC27B, in the assay on TAB109 and in the assay with TAB113 was “inactive” each time.
